Experimental data from PubChem BioAssay AID1159580 (chemical genetic matrix, 2015).
About 2,000 (36%) of roughly 5,500 compounds were called active. Not shown: some 18% with an inconclusive outcome. Rule as the data show it: active = normalized growth mostly below about 0.91 (no sharp cut-off); inconclusive = no clear call, values can overlap the other calls; inactive = mostly above about 0.92. Some of the results follow.

Experiment: chemical genetic growth profiling, strain panel (AID 1159580);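 also: tested at 20 µM; growth read once vehicle control cultures reached saturation at 30 °C; 1 = growth at the plate median or of vehicle wells; lower values mean less growth of the strain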
Details: growth OD

Measured: normalized growth

O=C1OC(c2ccc(O)cc2)(c2ccc(O)cc2)c2ccccc21
inactive: S. cerevisiae deletion strains, locus YJR043C, strain POL32, stronger effect = lower value 0.991 | S. cerevisiae deletion strains, locus YJR066W, strain TOR1, stronger effect = lower value 0.937 | S. cerevisiae deletion strains, locus YKL009W, strain mrt4, stronger effect = lower value 0.979 | S. cerevisiae deletion strains, locus YKL068W, stronger effect = lower value 0.991 | S. cerevisiae deletion strains, locus YKL085W, strain MDH1 (second series), stronger effect = lower value 0.975 | S. cerevisiae deletion strains, locus YKL085W, strain MDH1, stronger effect = lower value 0.975 | S. cerevisiae deletion strains, locus YKL160W, strain elf1, stronger effect = lower value 0.97 | S. cerevisiae deletion strains, locus YKL190W, strain CNB1, stronger effect = lower value 0.994 | S. cerevisiae deletion strains, locus YKR001C, strain vps1, stronger effect = lower value 0.993 | S. cerevisiae deletion strains, locus YKR091W, strain srl3, stronger effect = lower value 0.989 | S. cerevisiae deletion strains, locus YLL001W, strain dnm1, stronger effect = lower value 0.964 | S. cerevisiae deletion strains, locus YLL026W, stronger effect = lower value 0.973 | S. cerevisiae deletion strains, locus YLL041C, strain sdh2, stronger effect = lower value 0.979 | S. cerevisiae deletion strains, locus YLR027C, strain aat2, stronger effect = lower value 0.983 | S. cerevisiae deletion strains, locus YLR039C, strain RIC1, stronger effect = lower value 0.96 | S. cerevisiae deletion strains, locus YLR058C, strain SHM2, stronger effect = lower value 0.995 | S. cerevisiae deletion strains, locus YLR102C, strain apc9, stronger effect = lower value 0.978 | S. cerevisiae deletion strains, locus YLR113W, strain HOG1, stronger effect = lower value 0.974 | S. cerevisiae deletion strains, locus YLR221C, strain rsa3, stronger effect = lower value 1.01 | S. cerevisiae deletion strains, locus YLR258W, strain gsy2, stronger effect = lower value 0.973 | S. cerevisiae deletion strains, locus YLR262C, strain YPT6 (second series), stronger effect = lower value 0.995 | S. cerevisiae deletion strains, locus YLR262C, strain YPT6, stronger effect = lower value 0.946 | S. cerevisiae deletion strains, locus YLR268W, strain sec22, stronger effect = lower value 0.916 | S. cerevisiae deletion strains, locus YLR320W, strain mms22, stronger effect = lower value 1 | S. cerevisiae deletion strains, locus YLR330W, strain CHS5, stronger effect = lower value 0.982 | S. cerevisiae deletion strains, locus YLR342W, strain FKS1 (second series), stronger effect = lower value 0.998 | S. cerevisiae deletion strains, locus YLR342W, strain FKS1, stronger effect = lower value 0.994 | S. cerevisiae deletion strains, locus YLR357W, strain rsc2, stronger effect = lower value 0.949 | S. cerevisiae deletion strains, locus YLR370C, strain arc18, stronger effect = lower value 0.989 | S. cerevisiae deletion strains, locus YLR371W, strain rom2, stronger effect = lower value 0.948 | S. cerevisiae deletion strains, locus YLR384C, strain iki3, stronger effect = lower value 0.981 | S. cerevisiae deletion strains, locus YML016C, strain PPZ1, stronger effect = lower value 1 | S. cerevisiae deletion strains, locus YML032C, strain rad52, stronger effect = lower value 0.956 | S. cerevisiae deletion strains, locus YML120C, strain ndi1, stronger effect = lower value 0.977 | S. cerevisiae deletion strains, locus YML124C, strain tub3, stronger effect = lower value 0.978 | S. cerevisiae deletion strains, locus YMR058W, strain fet3, stronger effect = lower value 0.966 | S. cerevisiae deletion strains, locus YMR078C, strain ctf18, stronger effect = lower value 0.968 | S. cerevisiae deletion strains, locus YMR125W, strain sto1, stronger effect = lower value 0.962 | S. cerevisiae deletion strains, locus YMR129W, stronger effect = lower value 0.987 | S. cerevisiae deletion strains, locus YMR205C, strain PFK2, stronger effect = lower value 0.971 | S. cerevisiae deletion strains, locus YMR223W, strain ubp8, stronger effect = lower value 0.997 | S. cerevisiae deletion strains, locus YMR231W, strain pep5, stronger effect = lower value 0.992 | S. cerevisiae deletion strains, locus YMR307W, strain GAS1, stronger effect = lower value 0.909 | S. cerevisiae deletion strains, locus YNL067W, strain RPL9B, stronger effect = lower value 0.987 | S. cerevisiae deletion strains, locus YNL071W, strain lat1, stronger effect = lower value 0.95 | S. cerevisiae deletion strains, locus YNL153C, strain GIM3, stronger effect = lower value 1 | S. cerevisiae deletion strains, locus YNL183C, strain NPR1, stronger effect = lower value 0.956 | S. cerevisiae deletion strains, locus YNL209W, strain ssb2, stronger effect = lower value 0.99 | S. cerevisiae deletion strains, locus YNL233W, strain BNI4, stronger effect = lower value 0.981 | S. cerevisiae deletion strains, locus YNL250W, strain rad50, stronger effect = lower value 0.99 | S. cerevisiae deletion strains, locus YNL271C, strain bni1, stronger effect = lower value 0.988 | S. cerevisiae deletion strains, locus YNL298W, strain CLA4, stronger effect = lower value 0.99 | S. cerevisiae deletion strains, locus YNL307C, strain MCK1, stronger effect = lower value 0.937 | S. cerevisiae deletion strains, locus YNL322C, strain KRE1 (second series), stronger effect = lower value 0.991 | S. cerevisiae deletion strains, locus YNL322C, strain KRE1, stronger effect = lower value 0.994 | S. cerevisiae deletion strains, locus YNR049C, strain mso1, stronger effect = lower value 0.99 | S. cerevisiae deletion strains, locus YNR052C, strain pop2, stronger effect = lower value 0.969 | S. cerevisiae deletion strains, locus YOL006C, strain TOP1, stronger effect = lower value 0.952 | S. cerevisiae deletion strains, locus YOL012C, strain htz1 0.612 | S. cerevisiae deletion strains, locus YOL147C, strain pex11, stronger effect = lower value 0.981 | S. cerevisiae deletion strains, locus YOR001W, strain rrp6, stronger effect = lower value 0.973 | S. cerevisiae deletion strains, locus YOR061W, strain CKA2, stronger effect = lower value 1 | S. cerevisiae deletion strains, locus YOR069W, strain VPS5, stronger effect = lower value 0.988 | S. cerevisiae deletion strains, locus YOR070C, strain gyp1, stronger effect = lower value 0.991 | S. cerevisiae deletion strains, locus YOR080W, strain dia2, stronger effect = lower value 0.981 | S. cerevisiae deletion strains, locus YOR083W, strain WHI5, stronger effect = lower value 0.983 | S. cerevisiae deletion strains, locus YOR106W, strain vam3, stronger effect = lower value 0.944 | S. cerevisiae deletion strains, locus YOR136W, strain idh2, stronger effect = lower value 0.983 | S. cerevisiae deletion strains, locus YOR144C, strain elg1, stronger effect = lower value 0.987 | S. cerevisiae deletion strains, locus YOR184W, strain ser1, stronger effect = lower value 0.939 | S. cerevisiae deletion strains, locus YOR231W, strain MKK1, stronger effect = lower value 0.974 | S. cerevisiae deletion strains, locus YOR265W, strain rbl2, stronger effect = lower value 0.995 | S. cerevisiae deletion strains, locus YOR270C, strain vph1, stronger effect = lower value 0.89 | S. cerevisiae deletion strains, locus YOR290C, strain snf2, stronger effect = lower value 0.965 | S. cerevisiae deletion strains, locus YOR316C, strain cot1, stronger effect = lower value 0.968 | S. cerevisiae deletion strains, locus YPL051W, strain arl3, stronger effect = lower value 1 | S. cerevisiae deletion strains, locus YPL078C, strain atp4, stronger effect = lower value 0.952 | S. cerevisiae deletion strains, locus YPL106C, strain sse1, stronger effect = lower value 1.01 | S. cerevisiae deletion strains, locus YPL240C, strain hsp82, stronger effect = lower value 0.982 | S. cerevisiae deletion strains, locus YPL241C, strain CIN2, stronger effect = lower value 0.989 | S. cerevisiae deletion strains, locus YPL256C, strain CLN2, stronger effect = lower value 0.965 | S. cerevisiae deletion strains, locus YPR119W, strain clb2, stronger effect = lower value 0.98 | S. cerevisiae deletion strains, locus YPR141C, strain kar3, stronger effect = lower value 0.998 | S. cerevisiae deletion strains, locus YPR163C, strain tif3, stronger effect = lower value 0.965 | S. cerevisiae deletion strains, locus YPR167C, strain met16, stronger effect = lower value 0.972 | S. cerevisiae deletion strains, strain wtn01, stronger effect = lower value 0.954 | S. cerevisiae strains, strain wild type, stronger effect = lower value 0.998
active: S. cerevisiae deletion strains, locus YLR418C, strain cdc73, stronger effect = lower value 0.835
